In PubChem BioAssay (Tox21):
Several values for one entry are separate records, joined by “and”; a condition that tells them apart may be missing. Equal values may be shown once. Inconclusive results are not listed. Values without a mark were called inactive. Activity calls are given as the source filed them. The call rests on the fitted dose curve; in most records, active means well fitted activation curve with a large enough effect in the repeat runs; inconclusive means weak or mixed curves; inactive means no such curve, though single readings can be large or run the other way.

Experiment: qHTS assay for small molecules that induce genotoxicity in human embryonic kidney cells expressing luciferase-tagged ATAD5 (AID 651632); further: nearly all actives have a fitted effect of over 15% in size
Details: HEK293T ATAD5-luciferase induction, 16 h; series mostly up to 83.3 µM; activation: at the top concentration
Description: U.S. Tox21 Program National Center for Advancing Translational Sciences [NCATS] NIH Chemical Genomics Center [NCGC] U.S. Environmental Protection Agency [EPA] National Institutes of Environmental Health Sciences [NIEHS] National Toxicology Program [NTP] U.S. Food and Drug Administration [FDA] Tox21 Assay Overview: As cancer cells divide rapidly and during every cell division they need to duplicate their genome by DNA replication. The failure to do so results in the cancer cell death. Based on this concept, many chemotherapeutic agents were developed but have limitations such as low efficacy and severe side effects etc. A new cell based assay was developed to find the compounds that effectively block DNA replication either by directly damaging DNA or by inhibiting other cellular mechanisms. Enhanced Level of Genome Instability Gene 1 (ELG1; human ATAD5) protein levels increase in response to various types of DNA damage. Using a luciferase reporter-gene tagged with ATAD5, a cell-based assay [developed by Kyungjae Myung, NHGRI, NIH] was used to measure the induction of ATAD5 in human embryonic kidney cells (HEK293T). So, increase in luciferase activity can be used to identify the compounds that cause genetic stress.
Tox21 Assay Protocol Summary: For genotoxicity screening, 2,000 cells in 5 uL/well were dispensed into white, solid-bottom 1536-well plates using a Multidrop Combi (Thermo Scientific) dispenser. Following transfer of 23 nL compound or DMSO vehicle by a pin tool, the plates were incubated 16 hr at 37C and 5% CO2. 5 ul Amplite (AAT Bioquest, Inc.) was then added to each plate and following 30 min incubation at room temperature, luciferase activity was quantified on a ViewLux CCD-based plate reader.
On the % scale 0 is the no-effect control and ±100 the full control effect; potency means the concentration at half of the fitted maximal effect.

Structure (SMILES)	activation	Potency
CCOP(=S)(OCC)Oc1ccc(S(C)=O)cc1 (stereo not given)	-2.38%	–
COc1ccc(C(=O)c2c(C)n(CCN3CCOCC3)c3ccccc23)cc1	-8.62%	–
C=C(C)C(=O)OCCCCOC(=O)C(=C)C	1.72%	–
CC(C)(C)N(NC(=O)c1ccc(Cl)cc1)C(=O)c1ccccc1	-3%	–
N#CC1(N=NC2(C#N)CCCCC2)CCCCC1	-1.44%	–
CN(C)c1ccc(N=O)cc1	–	21.8 µM (active) and 68.6 µM (active)
O=[N+]([O-])c1cc(Cl)c(Cl)cc1Cl	-4.5%	–
CCCCC(CC)COC(=O)c1c(Br)c(Br)c(Br)c(Br)c1C(=O)OCC(CC)CCCC (stereo not given)	5.96%	–
O=C1NC(=O)C(=O)C(=O)N1	0.472% [at 95.3 µM]	–
CCCN(CCC)C(=O)Cc1c(-c2ccc(Cl)cc2)nc2ccc(Cl)cn12	-1.33%	–
Nc1cc(Cl)cc(C(=O)O)c1Cl	–	inactive
C[C@]12CC[C@H]3[C@@H](CCC4=CC(=O)CC[C@@H]43)[C@@H]1CC[C@@H]2OC(=O)CCc1ccccc1	4.57%	–
OCCSSCCO	-1.04%	–
OCCCl	0.877%	–
Nc1ccccc1C(=O)OCCc1ccccc1	–	1.09 µM (active) and 433 nM (active)
COC1CC(=C(c2cccs2)c2cccs2)C[N+](C)(C)C1 (stereo not given)	-5.42%	–
CC(C)c1ccc(NC(=O)N(C)C)cc1	5.13%	–
Clc1ccccc1	-0.971%	–
C[C@H](N)[C@H](O)c1ccc(O)c(O)c1	3.6%	–
O=C(O)C(F)(F)C(F)(F)C(F)(F)C(F)(F)C(F)(F)F	3.82%	–

Structure (SMILES)	activation	Potency
C=CCOCC1CO1 (stereo not given)	1.22%	–
CCC(C)(C)O	0.0874%	–
O=[N+]([O-])O[C@H]1CO[C@H]2[C@@H]1OC[C@H]2O[N+](=O)[O-]	1.18%	–
O=CC=O	–	inactive
C=CCc1ccc(OC(=O)Cc2ccccc2)c(OC)c1	-0.566%	–
C=CCN1C[C@H](C)N([C@H](c2ccc(C(=O)N(CC)CC)cc2)c2cccc(OC)c2)C[C@H]1C	-3.69%	–
C[N+](C)(C)CCOC(=O)C(O)(c1ccccc1)c1ccccc1	0.8%	–
O=C1c2ccccc2C(=O)N1SC(Cl)(Cl)Cl	–	inactive
C1CCNCC1	2.54% [at 95.3 µM]	–
CC(=O)OC(c1ccccc1)C(Cl)(Cl)Cl (stereo not given)	-2.16%	–
CNC(=O)Oc1cccc(N=CN(C)C)c1	-2.07%	–
NC(=O)CF	1.85%	–
CC(O)CN1CCN(CC(=O)[O-])CCN(CC(=O)[O-])CCN(CC(=O)[O-])CC1.[Gd+3] (stereo not given)	–	inactive
O=C(NC(=O)c1cc(F)c(F)cc1Cl)Nc1cc(F)ccc1N1CCC(C(=O)O)CC1	3.29%	–
CCCC(C)(COC(N)=O)COC(=O)NC(C)C (stereo not given)	–	inactive
COc1ccc(C(O)(c2cncnc2)C2CC2)cc1 (stereo not given)	1.08%	–
COc1ccccc1N1CCNCC1	-3.57%	–
c1ccc2c(c1)sc1ccccc12	–	inactive
Clc1ccc2ccccc2c1	-1.61% [at 95.3 µM]	–
CCCCC1C(=O)NC(=O)N(C2CCCCC2)C1=O (stereo not given)	1.54%	–
